{
  "source": "PubChem BioAssay (NCI)",
  "note": "Compounds without any hit were thinned out: in the full panel of roughly 79,000, 15% have a hit. Activity calls are given as the source filed them. No stated cut-off is given here; in the data, active means growth inhibition above about 70%; inactive means the rest.",
  "data": [
    {"experiment": "NCI Yeast Anticancer Drug Screen. Data for the bub3 strain (AID 167)", "settings": "S. cerevisiae bub3 mutant strain, at 50.0 µM, stronger effect = higher value", "summary_of_the_method": "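Screening used yeast with an engineered genetic alteration affecting cell cycle control. Compound-exposed cultures were compared with vehicle cultures, and reduced growth was taken as inhibition.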", "values": [
      {"smiles": "COc1ccc(CN2CCCN(Cc3ccc(OC)cc3OC)C2c2ccc(N(CCCl)CCCl)cc2)c(OC)c1", "growth inhibition": "5.25% (inactive)"},
      {"smiles": "[Cl][Pt+2][Cl].[NH-]c1ccc([N+](=O)[O-])cc1[NH-]", "growth inhibition": "68.3% (inactive)"},
      {"smiles": "O=C(Oc1ccc(S(=O)(=O)F)cc1F)c1ccccc1Cl", "growth inhibition": "99.4% (active)"},
      {"smiles": "Oc1c(I)cc(I)cc1I", "growth inhibition": "67.6% (inactive)"},
      {"smiles": "CCCCCCCCCCCCCCCC[N+](C)(C)CCOS(C)(=O)=O", "growth inhibition": "92.4% (active)"},
      {"smiles": "CN(C)CC1(N)C(=O)NC(=O)NC1=O", "growth inhibition": "95.2% (active)"},
      {"smiles": "CC1=C(O)C(=O)C=C2C1=CC=C1[C@@]2(C)CC[C@@]2(C)[C@@H]3C[C@](C)(C(=O)O)CC[C@]3(C)CC[C@]12C", "growth inhibition": "92.5% (active)"},
      {"smiles": "CCC[CH2][Sn]([CH2]CCC)([N]=C=S)[N]=C=S", "growth inhibition": "98.4% (active)"},
      {"smiles": "O=C(C[n+]1ccccc1)C1CCc2ccccc2C1", "note": "(stereo unspecified)", "growth inhibition": "-21.1% (inactive)"},
      {"smiles": "[Cl][Pt][Cl].c1ccc([AsH](CC[AsH](c2ccccc2)c2ccccc2)c2ccccc2)cc1", "growth inhibition": "99.2% (active)"},
      {"smiles": "COc1cc(/C=C\\[N+](=O)[O-])ccc1O", "growth inhibition": "99% (active)"},
      {"smiles": "Cc1sc(Cc2ccccc2)nc1-c1ccc(N=Cc2ccc(N(CCCl)CCCl)cc2)cc1", "growth inhibition": "89% (active)"},
      {"smiles": "CC1(C)C2CCC([CH2][Hg][Cl])C1C2", "note": "(stereo unspecified)", "growth inhibition": "99.3% (active)"},
      {"smiles": "CC12C(=O)C=CCC1=CCC1C2CCC2(O)C(=O)OC3(C)C4CC5(C)C(COC16OC23C5C6=O)C(=O)O4", "note": "(stereo unspecified)", "growth inhibition": "69.6% (inactive)"},
      {"smiles": "O=C(CBr)OCC(Br)CBr", "note": "(stereo unspecified)", "growth inhibition": "99.3% (active)"},
      {"smiles": "S=c1[nH]c2ccccc2s1.[Pb]", "growth inhibition": "94% (active)"}
    ]}
  ]
}
